According to the supplement of paper PMC11732987, “Enantioselective OTUD7B fragment discovery through chemoproteomics screening and high-throughput optimisation” (Communications Chemistry, 2025):

What was measured:
Experiment in all cases: log2 ratio of Biotin-Ahx-Ub-VS probe labelling (fragment/DMSO); higher = less target engagement (more negative = stronger competition), active = hit call of the paper (q ≤ 0.05, log2 ratio ≤ -1)
Details in all cases: compound concentration: 200 uM; treatment time: 3 h
ALG13 = target: T1, ALG13 (UniProt Q9NP73)
T1 sequence (whole entry): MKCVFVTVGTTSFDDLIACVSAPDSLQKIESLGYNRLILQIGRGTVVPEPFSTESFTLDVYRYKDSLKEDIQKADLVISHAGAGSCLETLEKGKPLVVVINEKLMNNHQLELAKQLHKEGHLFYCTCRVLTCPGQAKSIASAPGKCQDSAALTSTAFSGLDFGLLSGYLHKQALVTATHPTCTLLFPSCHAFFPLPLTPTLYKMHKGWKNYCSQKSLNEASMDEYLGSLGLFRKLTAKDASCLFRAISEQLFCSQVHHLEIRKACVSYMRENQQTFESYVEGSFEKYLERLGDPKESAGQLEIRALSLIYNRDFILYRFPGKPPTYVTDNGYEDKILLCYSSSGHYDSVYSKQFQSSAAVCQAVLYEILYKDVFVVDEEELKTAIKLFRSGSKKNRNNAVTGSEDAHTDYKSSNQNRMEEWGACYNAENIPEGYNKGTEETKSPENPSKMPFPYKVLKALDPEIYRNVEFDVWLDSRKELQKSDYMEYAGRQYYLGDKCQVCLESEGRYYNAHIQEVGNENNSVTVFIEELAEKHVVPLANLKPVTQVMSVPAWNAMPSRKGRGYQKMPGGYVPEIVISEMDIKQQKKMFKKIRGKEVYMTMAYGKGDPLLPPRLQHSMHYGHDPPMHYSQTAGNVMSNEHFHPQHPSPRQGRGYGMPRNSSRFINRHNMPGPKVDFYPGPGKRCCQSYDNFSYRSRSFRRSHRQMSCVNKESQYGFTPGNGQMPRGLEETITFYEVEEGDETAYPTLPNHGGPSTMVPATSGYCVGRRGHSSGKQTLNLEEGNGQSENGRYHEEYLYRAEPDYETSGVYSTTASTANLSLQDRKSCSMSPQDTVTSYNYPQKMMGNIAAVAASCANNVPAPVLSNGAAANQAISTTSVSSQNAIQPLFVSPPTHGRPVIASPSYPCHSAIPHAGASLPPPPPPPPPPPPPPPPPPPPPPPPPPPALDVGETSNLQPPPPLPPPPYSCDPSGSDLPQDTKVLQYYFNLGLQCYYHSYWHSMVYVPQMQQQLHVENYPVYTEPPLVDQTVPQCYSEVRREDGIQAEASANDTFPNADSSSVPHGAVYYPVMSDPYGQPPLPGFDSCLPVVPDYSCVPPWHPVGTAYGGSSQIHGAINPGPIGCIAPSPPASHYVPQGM
Procedure, shortened: (§1)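 Labelling with Biotin-Ahx-Ub-VS (0.5 µM final, 1 h) followed a 3 h triplicate treatment of HEK293T lysate (495 µg per sample, Tris/CHAPS/IGEPAL buffer with protease inhibitors) with fragment at 200 µM or vehicle. Labelled DUBs were NeutrAvidin-enriched, digested with LysC and trypsin, and run by diaPASEF LC-MS/MS. The values, average log2 fragment/vehicle ratios by unpaired t-test, come from global-median-normalised Spectronaut label-free quantities. Proteins with ≥2 unique peptides were used.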

ATXN3 = ATXN3 (UniProt P54252)
Procedure, shortened: as §1

BAP1 = target: T2, BAP1 (UniProt Q92560)
T2 sequence (whole entry): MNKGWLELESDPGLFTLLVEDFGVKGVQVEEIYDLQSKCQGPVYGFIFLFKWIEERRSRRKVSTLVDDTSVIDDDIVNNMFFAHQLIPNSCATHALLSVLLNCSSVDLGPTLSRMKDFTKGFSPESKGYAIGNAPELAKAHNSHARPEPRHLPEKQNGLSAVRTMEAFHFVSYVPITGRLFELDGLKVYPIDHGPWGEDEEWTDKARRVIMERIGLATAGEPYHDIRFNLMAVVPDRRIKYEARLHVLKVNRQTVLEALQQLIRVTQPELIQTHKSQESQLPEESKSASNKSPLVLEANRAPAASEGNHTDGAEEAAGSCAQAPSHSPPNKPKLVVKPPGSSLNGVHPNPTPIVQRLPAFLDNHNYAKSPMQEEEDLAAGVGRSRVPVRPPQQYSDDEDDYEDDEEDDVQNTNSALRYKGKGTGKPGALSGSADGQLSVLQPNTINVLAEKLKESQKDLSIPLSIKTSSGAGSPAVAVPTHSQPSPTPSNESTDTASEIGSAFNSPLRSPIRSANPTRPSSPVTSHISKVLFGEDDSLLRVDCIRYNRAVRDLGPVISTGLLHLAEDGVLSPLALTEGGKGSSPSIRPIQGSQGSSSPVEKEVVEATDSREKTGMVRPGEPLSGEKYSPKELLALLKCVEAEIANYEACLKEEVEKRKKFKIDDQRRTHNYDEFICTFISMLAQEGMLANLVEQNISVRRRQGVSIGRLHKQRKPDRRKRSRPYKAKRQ
Procedure, shortened: as §1

EIF3F = EIF3F (UniProt O00303)
Procedure, shortened: as §1

EIF3H = EIF3H (UniProt O15372)
Procedure, shortened: as §1

FAM105A = target: T3, FAM105A (UniProt Q9NUU6)
T3 sequence (whole entry): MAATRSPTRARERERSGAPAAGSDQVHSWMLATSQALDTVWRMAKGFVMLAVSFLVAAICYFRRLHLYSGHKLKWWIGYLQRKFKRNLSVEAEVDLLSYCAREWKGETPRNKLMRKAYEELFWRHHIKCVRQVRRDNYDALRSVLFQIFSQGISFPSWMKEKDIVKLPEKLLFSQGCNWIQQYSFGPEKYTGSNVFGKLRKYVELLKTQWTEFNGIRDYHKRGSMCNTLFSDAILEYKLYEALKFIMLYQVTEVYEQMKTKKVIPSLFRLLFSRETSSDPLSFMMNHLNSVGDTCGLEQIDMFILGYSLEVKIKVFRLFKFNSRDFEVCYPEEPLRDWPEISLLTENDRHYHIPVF
Procedure, shortened: as §1

OTUB1 = OTUB1 (UniProt Q96FW1)
Procedure, shortened: as §1

OTUD4 = target: T4, OTUD4 (UniProt Q01804)
T4 sequence (whole entry): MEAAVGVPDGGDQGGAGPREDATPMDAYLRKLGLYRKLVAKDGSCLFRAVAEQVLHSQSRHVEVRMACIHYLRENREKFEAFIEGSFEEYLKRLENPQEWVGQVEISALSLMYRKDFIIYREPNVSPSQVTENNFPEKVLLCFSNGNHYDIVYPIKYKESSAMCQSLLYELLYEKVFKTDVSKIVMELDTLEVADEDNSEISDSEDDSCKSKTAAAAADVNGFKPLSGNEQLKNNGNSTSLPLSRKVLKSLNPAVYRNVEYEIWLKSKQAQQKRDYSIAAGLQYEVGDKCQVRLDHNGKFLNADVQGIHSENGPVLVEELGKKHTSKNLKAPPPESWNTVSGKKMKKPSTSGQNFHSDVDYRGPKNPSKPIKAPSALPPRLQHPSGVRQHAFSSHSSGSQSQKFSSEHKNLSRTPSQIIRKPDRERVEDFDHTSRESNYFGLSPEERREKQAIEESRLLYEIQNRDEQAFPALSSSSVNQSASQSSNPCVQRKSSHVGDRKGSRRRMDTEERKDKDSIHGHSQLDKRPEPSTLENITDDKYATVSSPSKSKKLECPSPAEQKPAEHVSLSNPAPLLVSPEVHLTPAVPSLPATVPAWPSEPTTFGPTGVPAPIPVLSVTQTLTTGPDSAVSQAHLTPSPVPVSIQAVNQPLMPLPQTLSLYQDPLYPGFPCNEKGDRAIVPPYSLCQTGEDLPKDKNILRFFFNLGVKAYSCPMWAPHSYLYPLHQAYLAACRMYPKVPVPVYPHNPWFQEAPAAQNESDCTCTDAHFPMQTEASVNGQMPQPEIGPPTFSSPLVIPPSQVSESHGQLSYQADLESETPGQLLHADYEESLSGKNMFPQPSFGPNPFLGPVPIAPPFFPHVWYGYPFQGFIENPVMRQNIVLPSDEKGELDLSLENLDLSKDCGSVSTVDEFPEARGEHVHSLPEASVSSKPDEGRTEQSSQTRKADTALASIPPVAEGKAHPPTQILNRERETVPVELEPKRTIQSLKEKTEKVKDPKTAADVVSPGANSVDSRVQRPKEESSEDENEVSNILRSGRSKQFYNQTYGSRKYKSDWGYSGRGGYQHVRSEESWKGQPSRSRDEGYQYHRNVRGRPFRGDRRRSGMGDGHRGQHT
Procedure, shortened: as §1

OTUD5 = target: T5, OTUD5 (UniProt Q96G74)
T5 sequence (whole entry): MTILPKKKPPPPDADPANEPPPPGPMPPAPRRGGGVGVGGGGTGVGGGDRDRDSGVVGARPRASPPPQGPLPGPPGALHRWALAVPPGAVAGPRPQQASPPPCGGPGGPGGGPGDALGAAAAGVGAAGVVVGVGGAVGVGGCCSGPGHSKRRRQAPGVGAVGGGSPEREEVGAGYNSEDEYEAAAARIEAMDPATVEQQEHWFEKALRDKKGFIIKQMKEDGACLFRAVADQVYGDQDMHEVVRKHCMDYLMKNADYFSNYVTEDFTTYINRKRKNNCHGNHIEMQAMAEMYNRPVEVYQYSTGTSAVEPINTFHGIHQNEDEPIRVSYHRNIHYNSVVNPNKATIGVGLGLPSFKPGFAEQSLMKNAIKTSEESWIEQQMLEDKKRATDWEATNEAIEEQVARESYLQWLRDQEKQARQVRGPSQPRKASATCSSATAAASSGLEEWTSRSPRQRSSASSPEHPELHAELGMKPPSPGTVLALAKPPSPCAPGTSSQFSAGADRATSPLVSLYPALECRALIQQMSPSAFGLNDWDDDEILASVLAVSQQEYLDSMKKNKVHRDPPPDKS
Procedure, shortened: as §1

Measured: log2 ratio of Biotin-Ahx-Ub-VS probe labelling

Chain of ATXN3 (P54252 whole entry): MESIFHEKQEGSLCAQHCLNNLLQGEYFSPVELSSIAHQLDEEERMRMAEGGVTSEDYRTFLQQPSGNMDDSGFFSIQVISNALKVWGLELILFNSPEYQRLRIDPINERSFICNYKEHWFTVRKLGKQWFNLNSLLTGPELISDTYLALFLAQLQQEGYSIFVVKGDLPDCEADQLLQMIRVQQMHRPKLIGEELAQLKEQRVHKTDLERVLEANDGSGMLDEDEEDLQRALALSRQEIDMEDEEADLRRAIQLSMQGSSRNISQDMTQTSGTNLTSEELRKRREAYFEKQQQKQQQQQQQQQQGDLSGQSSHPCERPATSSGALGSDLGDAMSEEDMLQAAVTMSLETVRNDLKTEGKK
Chain of EIF3H (O15372 whole entry): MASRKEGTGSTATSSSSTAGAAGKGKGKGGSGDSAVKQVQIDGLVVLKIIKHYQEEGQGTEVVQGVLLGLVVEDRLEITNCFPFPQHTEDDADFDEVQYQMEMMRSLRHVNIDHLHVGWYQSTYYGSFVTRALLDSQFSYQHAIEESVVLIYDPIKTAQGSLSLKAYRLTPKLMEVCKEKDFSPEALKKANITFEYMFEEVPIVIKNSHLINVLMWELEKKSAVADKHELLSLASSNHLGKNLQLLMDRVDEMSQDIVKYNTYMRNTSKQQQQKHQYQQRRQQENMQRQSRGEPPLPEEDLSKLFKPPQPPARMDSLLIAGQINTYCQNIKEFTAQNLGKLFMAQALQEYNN
Chain of EIF3F (O00303 whole entry): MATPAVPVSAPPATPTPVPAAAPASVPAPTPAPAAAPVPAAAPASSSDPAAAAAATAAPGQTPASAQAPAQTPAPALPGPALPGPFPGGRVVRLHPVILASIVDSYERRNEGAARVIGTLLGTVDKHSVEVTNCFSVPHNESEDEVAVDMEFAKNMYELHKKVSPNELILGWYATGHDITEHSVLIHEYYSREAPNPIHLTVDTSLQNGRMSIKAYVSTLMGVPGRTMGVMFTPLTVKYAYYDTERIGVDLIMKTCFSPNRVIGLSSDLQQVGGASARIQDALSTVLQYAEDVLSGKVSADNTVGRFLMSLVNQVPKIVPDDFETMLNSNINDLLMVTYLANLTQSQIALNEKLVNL
Chain of OTUB1 (Q96FW1 whole entry): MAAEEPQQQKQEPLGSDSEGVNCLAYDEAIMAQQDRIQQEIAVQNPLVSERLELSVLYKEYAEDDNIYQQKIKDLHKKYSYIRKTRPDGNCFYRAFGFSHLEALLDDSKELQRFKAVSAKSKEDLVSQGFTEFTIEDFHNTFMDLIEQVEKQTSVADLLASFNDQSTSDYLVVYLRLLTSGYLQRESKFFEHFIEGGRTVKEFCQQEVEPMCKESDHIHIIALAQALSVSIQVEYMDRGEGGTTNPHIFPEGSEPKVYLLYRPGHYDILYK

Cc1c(NC(=O)CCl)c(=O)n(-c2ccccc2)n1C
inactive: ALG13 0.0604 | ATXN3 -0.0623 | EIF3F -0.188 | EIF3H 0.333 | FAM105A -0.533 | OTUB1 -0.0746 | OTUD4 0.11 | OTUD5 -0.0203
active: BAP1 -1.12
